The list is not random: actives were taken first. Their share in the collection is about 4.8%.
TIM10 inh: TIM10 yeast growth inhibition. S. cerevisiae TIM10 strain growth, BacTiter-Glo luminescence, 24 h. inhibition, % at 10 µM. 330,000 compounds, 1.4% hits;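 active = inhibition of 40% or more at the single tested concentration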;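 also: wild-type TIM10 isogenic control strain grown at permissive 25 °C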
SKKanGAS inh: blocks kanamycin growth of S. pyogenes SKKanGAS strain; 300,000 compounds, 1.3% hits; inhibition, % at 7.5 µM; BacTiter-Glo, 6 h;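 active = mean replicate score, as percent of positive control median, at least 50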;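 also: strain carries kanamycin resistance gene driven by streptokinase promoter and grows in 40 µg/ml kanamycin; loss of luminescence reflects streptokinase promoter inhibition or plain growth inhibition; 0% = median of DMSO wells and 100% = positive control at its reference dose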
NALP1 yeast inh: blocks the NALP1 inflammasome reconstituted in yeast | S. cerevisiae NALP1/ASC/caspase-1 growth, X-gal OD620, 72 h | inhibition, % at 10 µM | 280,000 compounds, 0.61% hits | AID 2071; in the data active = inhibition mostly above about 24%, no sharp cut-off; inactive = mostly below about 32%
tim10-1 inh: growth inhibitors of tim10-1 mutant yeast. AID 463190. inhibition, % at 20 µM. S. cerevisiae tim10-1 ts strain growth, BacTiter-Glo, 24 h. 330,000 compounds, 2.2% hits;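 active = inhibition of at least 40%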;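 also: mutant grown at 25 °C; 0% = DMSO wells with yeast and 100% = wells holding no yeast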
PfHsp90 set2: inhibits growth of yeast expressing Plasmodium falciparum Hsp90; inhibition, % at 9.4 µM; 310,000 compounds, 0.32% hits; S. cerevisiae expressing PfHsp90, BacTiter-Glo ATP, 48 h; yeast lacking PDR1 and PDR3 efflux regulators;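 active = every replicate shows inhibition above about 80%, whatever the replicate mean, limit read from the data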;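 also: 0% = DMSO neutral controls and 100% = 20 µM radicicol positive controls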
tim23-1 inh: inhibits growth of tim23-1 mutant yeast | S. cerevisiae tim23-1 growth, BacTiter-Glo luminescence, 24 h | inhibition, % at 20 µM | 330,000 compounds, 1.3% hits | AID 463212;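 active = growth inhibition of the mutant yeast at or above 50%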;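 also: temperature-sensitive mutant grown at 25 °C; plate controls were DMSO-treated mutant yeast for no effect and medium wells lacking yeast for full effect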
tim10-1 conf: confirmation of tim10-1 mutant yeast growth inhibitors | shares compounds with tim10-1 inh | inhibition, % at 20 µM | S. cerevisiae tim10-1 ts strain growth, BacTiter-Glo, 24 h | AID 463213 | 7,400 compounds, 56% hits;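 active = inhibition of yeast growth at or above a set limit in either of two repeat tests at 20 µM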;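 also: tim10-1 mutant grown at permissive 25 °C to find synthetic lethal compounds; 0% = DMSO yeast wells and 100% = medium wells without yeast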
tim10 confirm: confirmation of TIM10 yeast growth inhibitors; shares compounds with TIM10 inh; S. cerevisiae tim10 strain growth, BacTiter-Glo luminescence, 24 h; inhibition, % at 10 µM; 4,600 compounds, 63% hits; AID 463215;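 active = inhibition of yeast growth at or above a set limit in either of two replicates at 10 µM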;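 also: this counterscreen used the strain with wild-type TIM10; 0% = yeast with DMSO and 100% = medium wells lacking yeast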
tim23-1 confirm: tim23-1 yeast growth inhibition, confirmed; inhibition, % at 20 µM; S. cerevisiae tim23-1 growth, BacTiter-Glo luminescence, 24 h; shares compounds with tim23-1 inh; 4,400 compounds, 83% hits;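 active = inhibition above about 39% in either of two replicate wells at 20 µM, limit read from the data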;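 also: temperature-sensitive tim23-1 mutant grown at 25 °C; 0% = DMSO wells with yeast and 100% = medium wells without yeast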
An asterisk follows results filed as active; · = no result shown.

SMILES | TIM10 inh | SKKanGAS inh | NALP1 yeast inh | tim10-1 inh | PfHsp90 set2 | tim23-1 inh | tim10-1 conf | tim10 confirm | tim23-1 confirm
COc1cccc(C2NC(c3cccc(OC)c3O)C(C)C(=O)C2C)c1O (stereo unspecified) | -9 | 12 | 10 | 29 | -2 | 9 | · | · | ·
CCCCOc1ccc(C(=O)CCN2CCCCC2)cc1 | 4 | -5 | 46* | 47* | 5 | 50* | 17 | · | 66*
COc1ccc(N2CCCC2)c(NC(=O)c2ccc([N+](=O)[O-])o2)c1 | 71* | 2 | 5 | 62* | -7 | 68* | 51* | 80* | 43*
Cc1cccc(/C(N)=N/OC(=O)N2c3ccccc3Sc3ccccc32)c1 | 83* | 10 | -11 | 65* | -24 | 60* | 52* | -32 | 45*
O=c1ccc2cc3c(-c4ccccc4)coc3cc2o1 | 46* | 9 | -7 | 60* | -13 | 64* | 61* | 58* | 66*
O=C(CSC1=NCCS1)N1CCc2ccccc21 | 14 | -7 | 22 | 15 | -15 | 10 | · | · | ·
N/C(=N\OC(=O)c1ccc(Cl)cc1Cl)c1cccnc1 | 51* | 8 | -7 | 58* | · | 52* | 55* | 36* | 42*
O=C1CN(C(=O)c2cnccn2)c2ccccc2N1 | -2 | -1 | -3 | 7 | 12 | 4 | · | · | ·
CC1CCCCC1NC(=S)Nc1ccc(SC(F)F)cc1 (stereo unspecified) | 70* | 42 | 18 | 66* | · | 53* | 65* | 64* | 39
COc1cccc(-n2cnc3scc(-c4cccs4)c3c2=O)c1 | 28 | 4 | 3 | 43* | 2 | 52* | 42* | · | 50*
COc1cc(C(C)=O)ccc1OCC(O)CN1CCN(c2ccccn2)CC1 (stereo unspecified) | -4 | -1 | 6 | -15 | -3 | -9 | · | · | ·
O=C(COc1ccc([N+](=O)[O-])cc1)N/N=C/c1cc([N+](=O)[O-])ccc1N1CCOCC1 | -4 | 1 | 32 | 9 | -2 | 7 | · | · | ·
O=C1c2cccc(O)c2C(=O)c2c(O)cc(CO)cc21 | 39 | -10 | · | 54* | · | 71* | 39* | · | 84*
Cc1cc(OC(=O)c2ccc(F)cc2)c([N+](=O)[O-])c(=O)[nH]1 | 0 | -2 | 20 | -4 | 0 | 2 | · | · | ·
O=C(Oc1c(Cl)cc(Cl)c2cccnc12)c1cccs1 | 64* | 92* | -3 | 44* | 99* | 56* | 48* | 57* | 62*
CC(=O)Oc1c(Cl)c(N2CCOCC2)c(OC(C)=O)c2ccccc12 | 39 | 6 | 15 | 49* | -12 | 53* | 41* | · | 41*
Cc1ccnc(NC(=O)c2ccc([N+](=O)[O-])o2)c1 | 55* | 17 | 14 | 64* | -24 | 61* | 59* | 3 | 76*
CCOC(=O)CNC(=O)CSc1nc(NCc2ccccc2)nc(N(C)C)n1 | 3 | -1 | -4 | 24 | 17 | 17 | · | · | ·
CCOC(=O)c1nnc(-c2cccs2)nc1Oc1ccccc1C(=O)OC | 49* | -1 | 3 | 41* | 9 | 51* | 27 | 35* | 50*
COc1cc(/C=C/c2ccc3cccc(OC)c3n2)c(OC(C)=O)c([N+](=O)[O-])c1 | 30 | 9 | -6 | 36 | -43 | 41 | · | · | ·
COc1cccc(C(=O)Oc2ccc3ccc(O)cc3c2)c1 | 34 | -3 | 4 | 43* | · | 57* | 38* | · | 54*
CCN1/C(=C/C=C/c2sc3ccccc3[n+]2CC)Sc2ccccc21 | 83* | 89* | · | 77* | 20 | 85* | 77* | 76* | 85*
Cc1nn(-c2ccccc2)c2sc(C(=O)NC3CCCCC3)cc12 | 7 | 11 | 3 | 4 | 10 | 4 | · | · | ·
Cc1cccc(C)c1NC(=O)CN(C)C(=O)c1ccc(-c2cccc(C(F)(F)F)c2)o1 | 17 | -1 | · | 37 | -14 | 20 | · | · | ·
CCN(C[C@H]1N[C@@](Cc2ccccc2)(C(=O)OC)[C@H]2C(=O)N(Cc3ccccc3)C(=O)[C@@H]12)C(=O)Nc1ccc(C(F)(F)F)cc1 | 72* | · | · | 76* | 4 | 70* | 81* | 69* | 75*
SMILES | TIM10 inh | SKKanGAS inh | NALP1 yeast inh | tim10-1 inh | PfHsp90 set2 | tim23-1 inh | tim10-1 conf | tim10 confirm | tim23-1 confirm
C=CCNc1nc(N)c([N+](=O)[O-])c(Nc2cccc(Cl)c2)n1 | 16 | 9 | 3 | 22 | -13 | 21 | · | · | ·
CCc1cc(C(=O)NC(C)C2CCCO2)cs1 (stereo unspecified) | 2 | -3 | 5 | 9 | 11 | 12 | · | · | ·
C[C@@H]1CN([C@@H](C)CO)C(=O)Cc2cc(NC(=O)C3CCCCC3)ccc2O[C@H]1CN(C)S(=O)(=O)c1ccccc1 | 3 | · | · | -6 | -39 | 3 | · | · | ·
CC(=C1C(=O)c2ccccc2C1=O)N1CCN(c2ccc(F)cc2)CC1 | 19 | -8 | -2 | -4 | -1 | 13 | · | · | ·
N#CN1CCC(NS(=O)(=O)c2ccc(C(F)(F)F)cc2)C1 (stereo unspecified) | 18 | · | · | 26 | 8 | 30 | · | · | ·
CC(=O)Nc1ccc(NC(=O)C(C)OC(=O)c2c(C)nn(-c3ccccc3)c2Cl)cc1 (stereo unspecified) | 6 | · | · | 11 | -23 | 22 | · | · | ·
Cc1ccc(-c2nnc(N3CCN(C(=O)c4cccs4)CC3)c3ccccc23)cc1 | 30 | 30 | 12 | 55* | -6 | 69* | 50* | · | 59*
COc1ccc(N2CCN(/C(=N\S(=O)(=O)c3ccc(C)cc3)Nc3nc(C)cc(C)n3)CC2)cc1 | 10 | -1 | 2 | 10 | 5 | 12 | · | · | ·
Cc1cc(C)nc(NC(=O)c2cc(-c3ccc(C)s3)nc3ccccc23)c1 | 11 | 15 | 18 | 25 | 18 | 21 | · | · | ·
O=C(NC(=S)NCc1ccccc1)c1cccs1 | 35 | 14 | 13 | 51* | 0 | 61* | 43* | · | 52*
CCn1ncc([N+](=O)[O-])c1C(=O)Nc1nc2cccc(C)c2s1 | 32 | 12 | 2 | 47* | -12 | 51* | 24 | · | 50*
O=c1c2c3c(sc2ncn1/N=C/c1ccncc1)CCCC3 | 43* | -3 | -6 | 61* | 10 | 66* | 62* | 50* | 27
COC(=O)C(C(C)=O)C1=C/C(=N\S(=O)(=O)c2ccc(C)cc2)c2ccccc2C1=O (stereo unspecified) | 43* | 7 | 1 | 40* | -5 | 44 | 41* | 29 | ·
